From PubChem BioAssay AID1159580 (chemical genetic matrix, 2015)
In all, about 5,500 compounds went through this assay and about 2,000 (36%) were called active. Another 18% or so got no clear call; they are omitted. Cut-off read from the data, not from the text of the source: active = normalized growth mostly below about 0.91 (no sharp cut-off); inconclusive = no clear call, values can overlap the other calls; inactive = mostly above about 0.92. This is one part of the list.

Assay: chemical genetic growth profiling, strain panel (AID 1159580);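 note: tested at 20 µM; growth read once vehicle control cultures reached saturation at 30 °C; 1 = growth at the plate median or of vehicle wells; lower values mean less growth of the strain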
Details: growth OD
[1] = S. cerevisiae deletion strains, locus YDL101C, strain DUN1, active compounds read low
[2] = S. cerevisiae deletion strains, locus YHR030C, strain SLT2, active compounds read low

Measured: normalized growth

COCCCNC(=S)N/N=C\c1cccc(OC)c1O
inactive: S. cerevisiae deletion strains, locus YAL013W, strain DEP1, active compounds read low 0.984 | S. cerevisiae deletion strains, locus YBR229C, strain ROT2, active compounds read low 1.02 | S. cerevisiae deletion strains, locus YCL061C, strain MRC1, active compounds read low 0.979 | [1] 0.998 | S. cerevisiae deletion strains, locus YDL134C, strain PPH21, active compounds read low 1.01 | S. cerevisiae deletion strains, locus YDR150W, strain NUM1, active compounds read low 0.928 | S. cerevisiae deletion strains, locus YEL061C, strain CIN8, active compounds read low 0.999 | S. cerevisiae deletion strains, locus YGR078C, strain PAC10, active compounds read low 0.991 | [2] 1.01 | S. cerevisiae deletion strains, locus YHR087W, strain rtc3, active compounds read low 1.01 | S. cerevisiae deletion strains, locus YJR043C, strain POL32, active compounds read low 1.01 | S. cerevisiae deletion strains, locus YJR075W, strain HOC1, active compounds read low 0.979 | S. cerevisiae deletion strains, locus YLR039C, strain RIC1, active compounds read low 1.11 | S. cerevisiae deletion strains, locus YLR058C, strain SHM2 (second series), active compounds read low 0.997 | S. cerevisiae deletion strains, locus YLR085C, strain ARP6, active compounds read low 0.978 | S. cerevisiae deletion strains, locus YLR262C, strain YPT6, active compounds read low 1.08 | S. cerevisiae deletion strains, locus YML094W, strain GIM5, active compounds read low 0.994 | S. cerevisiae deletion strains, locus YMR219W, strain ESC1, active compounds read low 0.991 | S. cerevisiae deletion strains, locus YMR263W, strain SAP30, active compounds read low 0.991 | S. cerevisiae deletion strains, locus YMR307W, strain GAS1, active compounds read low 0.951 | S. cerevisiae deletion strains, locus YNL153C, strain GIM3, active compounds read low 0.987 | S. cerevisiae deletion strains, locus YNL298W, strain CLA4 (second series), active compounds read low 1.04 | S. cerevisiae deletion strains, locus YNL322C, strain KRE1, active compounds read low 0.989 | S. cerevisiae deletion strains, locus YNR030W, strain Alg12, active compounds read low 0.982 | S. cerevisiae deletion strains, locus YOL006C, strain TOP1, active compounds read low 0.988 | S. cerevisiae deletion strains, locus YPL055C, strain LGE1, active compounds read low 0.856 | S. cerevisiae deletion strains, locus YPL241C, strain CIN2, active compounds read low 0.964 | S. cerevisiae deletion strains, locus YPR135W, strain CTF4, active compounds read low 0.94 | S. cerevisiae strains, strain wild type, active compounds read low 1.02

COCCCNC(=S)N/N=C\c1cc(Br)ccc1O
inactive: S. cerevisiae deletion strains, locus YAR019C, strain CDC15, active compounds read low 0.967 | S. cerevisiae deletion strains, locus YBL105C, strain PKC1, active compounds read low 0.971 | S. cerevisiae deletion strains, locus YBR135W, strain CKS1, active compounds read low 0.962 | S. cerevisiae deletion strains, locus YBR136W, strain MEC1, active compounds read low 0.967 | S. cerevisiae deletion strains, locus YBR160W, strain CDC28, active compounds read low 0.961 | S. cerevisiae deletion strains, locus YDL017W, strain CDC7, active compounds read low 0.966 | S. cerevisiae deletion strains, locus YDL028C, strain MPS1, active compounds read low 0.963 | [1] 0.975 | S. cerevisiae deletion strains, locus YDL108W, strain KIN28, active compounds read low 0.97 | S. cerevisiae deletion strains, locus YDL132W, strain cdc53, active compounds read low 0.963 | S. cerevisiae deletion strains, locus YDL214C, strain PRR2, active compounds read low 0.977 | S. cerevisiae deletion strains, locus YDR052C, strain DBF4, active compounds read low 0.973 | S. cerevisiae deletion strains, locus YDR054C, strain cdc34, active compounds read low 0.956 | S. cerevisiae deletion strains, locus YDR226W, strain ADK1, active compounds read low 0.96 | S. cerevisiae deletion strains, locus YDR477W, strain SNF1, active compounds read low 0.954 | S. cerevisiae deletion strains, locus YER123W, strain YCK3, active compounds read low 0.989 | S. cerevisiae deletion strains, locus YER133W, strain GLC7, active compounds read low 0.95 | S. cerevisiae deletion strains, locus YFL009W, strain cdc4, active compounds read low 0.96 | S. cerevisiae deletion strains, locus YFL029C, strain CAK1, active compounds read low 0.963 | S. cerevisiae deletion strains, locus YFR003C, strain YPI1, active compounds read low 0.966 | S. cerevisiae deletion strains, locus YFR019W, strain FAB1, active compounds read low 0.983 | S. cerevisiae deletion strains, locus YFR028C, strain CDC14, active compounds read low 0.972 | S. cerevisiae deletion strains, locus YGR040W, strain KSS1, active compounds read low 0.957 | S. cerevisiae deletion strains, locus YGR052W, strain FMP48, active compounds read low 1 | S. cerevisiae deletion strains, locus YGR092W, strain DBF2, active compounds read low 0.915 | [2] 0.898 | S. cerevisiae deletion strains, locus YHR079C, strain IRE1, active compounds read low 0.967 | S. cerevisiae deletion strains, locus YHR082C, strain KSP1, active compounds read low 1.03 | S. cerevisiae deletion strains, locus YHR205W, strain SCH9, active compounds read low 0.943 | S. cerevisiae deletion strains, locus YIL147C, strain SLN1, active compounds read low 0.957 | S. cerevisiae deletion strains, locus YJL095W, strain BCK1, active compounds read low 0.992 | S. cerevisiae deletion strains, locus YJL128C, strain PBS2, active compounds read low 0.936 | S. cerevisiae deletion strains, locus YJL157C, strain FAR1, active compounds read low 0.965 | S. cerevisiae deletion strains, locus YJR016C, strain ILV3, active compounds read low 0.966 | S. cerevisiae deletion strains, locus YJR066W, strain TOR1 (second series), active compounds read low 0.983 | S. cerevisiae deletion strains, locus YJR066W, strain TOR1, active compounds read low 1.02 | S. cerevisiae deletion strains, locus YKL048C, strain ELM1, active compounds read low 0.98 | S. cerevisiae deletion strains, locus YKL067W, strain YNK1, active compounds read low 0.984 | S. cerevisiae deletion strains, locus YKL101W, strain HSL1, active compounds read low 0.975 | S. cerevisiae deletion strains, locus YKL193C, strain SDS22, active compounds read low 0.954 | S. cerevisiae deletion strains, locus YKL203C, strain TOR2, active compounds read low 1.02 | S. cerevisiae deletion strains, locus YLR113W, strain HOG1, active compounds read low 0.985 | S. cerevisiae deletion strains, locus YLR133W, strain CKI1, active compounds read low 0.967 | S. cerevisiae deletion strains, locus YLR403W, strain SFP1, active compounds read low 0.91 | S. cerevisiae deletion strains, locus YML070W, strain DAK1, active compounds read low 0.982 | S. cerevisiae deletion strains, locus YMR001C, strain CDC5, active compounds read low 0.965 | S. cerevisiae deletion strains, locus YMR205C, strain PFK2 (second series), active compounds read low 0.973 | S. cerevisiae deletion strains, locus YMR277W, strain FCP1, active compounds read low 0.961 | S. cerevisiae deletion strains, locus YNL006W, strain LST8, active compounds read low 0.965 | S. cerevisiae deletion strains, locus YNL020C, strain ARK1, active compounds read low 0.975 | S. cerevisiae deletion strains, locus YNL161W, strain CBK1, active compounds read low 0.962 | S. cerevisiae deletion strains, locus YNL183C, strain NPR1, active compounds read low 1.09 | S. cerevisiae deletion strains, locus YNL207W, strain RIO2, active compounds read low 0.967 | S. cerevisiae deletion strains, locus YNL222W, strain SSU72, active compounds read low 0.966 | S. cerevisiae deletion strains, locus YNL307C, strain MCK1 (second series), active compounds read low 0.97 | S. cerevisiae deletion strains, locus YOL078W, strain AVO1, active compounds read low 0.964 | S. cerevisiae deletion strains, locus YOL136C, strain PFK27, active compounds read low 0.982 | S. cerevisiae deletion strains, locus YOR061W, strain CKA2, active compounds read low 0.974 | S. cerevisiae deletion strains, locus YOR119C, strain RIO1, active compounds read low 1.03 | S. cerevisiae deletion strains, locus YOR231W, strain MKK1, active compounds read low 0.997 | S. cerevisiae deletion strains, locus YOR329C, strain SCD5, active compounds read low 0.966 | S. cerevisiae deletion strains, locus YPL031C, strain PHO85, active compounds read low 0.938 | S. cerevisiae deletion strains, locus YPL153C, strain RAD53, active compounds read low 0.951 | S. cerevisiae deletion strains, locus YPL204W, strain HRR25, active compounds read low 0.937 | S. cerevisiae deletion strains, locus YPL209C, strain IPL1, active compounds read low 0.965 | S. cerevisiae deletion strains, locus YPL256C, strain CLN2, active compounds read low 0.903 | S. cerevisiae deletion strains, locus YPR025C, strain CCL1, active compounds read low 0.962 | S. cerevisiae deletion strains, locus YPR106W, strain ISR1, active compounds read low 0.971 | S. cerevisiae deletion strains, locus YPR111W, strain DBF20, active compounds read low 0.967 | S. cerevisiae deletion strains, strain NNK1, active compounds read low 0.982 | S. cerevisiae deletion strains, strain TSCII, active compounds read low 0.964
